Hit rate of the full screen: of about 2,300 compounds, about 330 (14%) showed activity. Not all results are given here. Unmarked numbers belong to inactive results.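 Rule for the calls: active = median modified Z-score above 1.96; inactive = 1.96 or below.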

Experimental findings from the supplement of paper PMC10498489 are described below.

In this experiment the test system is HepG2 Srxn1-GFP reporter cells (+30 nM CDDO-Me). As to the kind of experiment: Srxn1-GFP intensity median modified Z-score relative to plate median; higher = stronger NRF2 / oxidative stress reporter activation, active = hit call of the paper. The settings on record: 10 µM; exposure time: 24h. In a few lines:
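Each value is the replicate median of a per-plate modified Z-score for GFP intensity in HepG2 Srxn1-GFP BAC reporter cells. The cells (20,000 per well, 96-well plates, three replicate plates) received compound at 10 μM together with an NRF2 activator at 30 nM for 24 h, in ≤0.1% DMSO. Cytoplasmic GFP was quantified per cell from confocal images of formaldehyde-fixed, Hoechst-stained cells, leaving out images with fewer than 100 cells, and scaling used 1.4826 × median absolute deviation.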
As for `COC(=O)C[C@H]1C(C)(C)[C@@H](O)C2CC3=C4C=C(OC)O[C@@H](c5ccoc5)[C@]4(C)CCC3[C@@]1(C)C2=O` (some centres not stated) [euspeclibcmpd1395], the “Srxn1-GFP intensity median modified Z-score” value was 1.94.

With `CCC(C)[C@H]1O[C@]2(C=C[C@@H]1C)C[C@@H]1C[C@@H](C/C=C(\C)[C@@H](OC3C[C@H](OC)C(O[C@H]4C[C@H](OC)[C@@H](O)[C@H](C)O4)[C@H](C)O3)[C@@H](C)/C=C/C=C3\CO[C@@H]4[C@H](OC)C(C)=CC(C(=O)O1)[C@]34O)O2` (some centres not stated) [euspeclibcmpd1403], the “Srxn1-GFP intensity median modified Z-score” value was 5.69 (active).

With `CC(C)(CO)C(=O)C(O)NCCCO` (configuration not stated) [euspeclibcmpd2342], the “Srxn1-GFP intensity median modified Z-score” value was -0.119.

In the case of `N=c1[nH]cnc2c1ncn2C1O[C@H](COP(=O)(O)O)[C@@H](O)[C@H]1O` (some centres not stated) [euspeclibcmpd330], the “Srxn1-GFP intensity median modified Z-score” value is -0.321.

Take `CC(C)CC(NC(=O)C(C)N)C(=O)O` (configuration not stated) [euspeclibcmpd2380]: the “Srxn1-GFP intensity median modified Z-score” value was -0.0851.

Consider `N=c1[nH]c(=N)c2nc(-c3ccccc3)c(=N)[nH]c2[nH]1` [euspeclibcmpd304], for which the “Srxn1-GFP intensity median modified Z-score” value is -0.346.

For the molecule `CC(=O)CC(c1ccccc1)c1c(O)c2ccccc2oc1=O` (configuration not stated) [euspeclibcmpd321], the “Srxn1-GFP intensity median modified Z-score” value was 5.96 (active).

Take `COc1cccc2c(O)c3c(O)c4c(c(O)c3c(O)c12)=C(O[C@H]1C[C@H](N)[C@H](O)[C@H](C)O1)C[C@](O)(C(C)=O)C=4` [euspeclibcmpd83]: the “Srxn1-GFP intensity median modified Z-score” value was 0.648.

`CCCCCCCCCCC[C@@H](C[C@H]1OC(=O)C1CCCCCC)OC(=O)C(CC(C)C)NC=O` (some centres not stated) [euspeclibcmpd681]: the “Srxn1-GFP intensity median modified Z-score” value was -0.557.

As to `C[C@@H]1CC2C3CC=C4CC(=O)C=C[C@]4(C)[C@@]3(F)[C@@H](O)C[C@]2(C)[C@@]1(O)C(=O)COP(=O)(O)O` (some centres not stated) [euspeclibcmpd2420], the “Srxn1-GFP intensity median modified Z-score” value was -0.794.

Take `NC(=O)c1cc[n+](C=C2CSC3C(NC(=O)Cc4cccs4)C(=O)N3C2C(=O)O)cc1` (configuration not stated) [euspeclibcmpd1236]: the “Srxn1-GFP intensity median modified Z-score” value was -0.488.

As for `N[C@@H]1CCCC[C@H]1N` [euspeclibcmpd2386], the “Srxn1-GFP intensity median modified Z-score” value was 1.79.

Turning to `C[C@H]1[C@H](OC(=O)CCC(=O)O)O[C@@H]2O[C@]3(C)CC[C@H]4[C@H](C)CC[C@@H]1[C@@]24OO3` [euspeclibcmpd985], the “Srxn1-GFP intensity median modified Z-score” value is 11 (active).

In the case of `CCN(CC)CCNC(=O)c1ccc(I)cc1`, the “Srxn1-GFP intensity median modified Z-score” value is 0.454.

In the case of `COc1ccc(-c2cc(=O)c3c(O)c(OC)c(O[C@H]4O[C@H](CO[C@@H]5O[C@@H](C)[C@H](O)[C@@H](O)[C@H]5O)[C@@H](O)[C@H](O)[C@H]4O)cc3o2)cc1` [euspeclibcmpd1421], the “Srxn1-GFP intensity median modified Z-score” value is -0.512.

As to `Cc1cc(O)c2c(c1)C(=O)c1cccc(O)c1C2=O` [euspeclibcmpd1712], the “Srxn1-GFP intensity median modified Z-score” value is 4.5 (active).

Take `COc1ccc(-c2cc(=O)c3c(O)c(OC)c(OC)c(OC)c3o2)cc1` [euspeclibcmpd2317]: the “Srxn1-GFP intensity median modified Z-score” value was 0.184.

Consider `C=C[C@@](C)(O)CCC1C(=C)C[C@H](O)C2C(C)(C)CCCC12C` (some centres not stated) [euspeclibcmpd2065], for which the “Srxn1-GFP intensity median modified Z-score” value is 0.497.

As for `CC(=O)Oc1ccccc1C(=O)Oc1ccccc1C(=O)O` [euspeclibcmpd1749], the “Srxn1-GFP intensity median modified Z-score” value is -0.327.

As for `CCc1ccc(CCOc2ccc(Cc3sc(=O)[nH]c3O)cc2)nc1` [euspeclibcmpd684], the “Srxn1-GFP intensity median modified Z-score” value was -0.309.

For the molecule `O=C(NCCC(=O)N1CCN(Cc2ccc3c(c2)OCO3)CC1)c1ccc(Cl)cc1`, the “Srxn1-GFP intensity median modified Z-score” value was 1.31.

Take `CC1CC[C@@]23CC[C@]4(C)[C@@](CCC5[C@@]6(C)CCC(=O)C(C)(C)C6CC[C@]54C)(OC2=O)C3C1C` (some centres not stated) [euspeclibcmpd1366]: the “Srxn1-GFP intensity median modified Z-score” value was -0.221.

On to `CC(C)(CO)C(=O)C(O)NCCCO` (configuration not stated) [euspeclibcmpd2316], for which the “Srxn1-GFP intensity median modified Z-score” value was -0.0436.

Regarding `COc1cc(=NS(=O)(=O)c2ccc(N)cc2)[nH]c(OC)n1` [euspeclibcmpd399], the “Srxn1-GFP intensity median modified Z-score” value was -0.451.

In the case of `COc1ccc2c(c1)OCC(Cc1ccc(OC)c(OC)c1)C2=O` (configuration not stated) [euspeclibcmpd1645], the “Srxn1-GFP intensity median modified Z-score” value was 15.4 (active).

On to `COC(=O)/C=C/c1cc(OC)c(OC)c(OC)c1` [euspeclibcmpd2136], for which the “Srxn1-GFP intensity median modified Z-score” value was 0.7.

As to `NC(=O)c1ccc([N+](=O)[O-])cc1Cl` [euspeclibcmpd514], the “Srxn1-GFP intensity median modified Z-score” value is -0.559.

Consider `CCCCCC(=O)Cc1cc(O)cc(O)c1C(=O)Oc1cc(CC(=O)CCCCC)c(C(=O)O)c(OC)c1` [euspeclibcmpd1619], for which the “Srxn1-GFP intensity median modified Z-score” value was -0.366.

For `O=C(O)c1cc(-c2ccccc2)nc2cc(Br)ccc12`, the “Srxn1-GFP intensity median modified Z-score” value is 1.37.

For the molecule `CC(=O)O[C@@H]1CC2C(C)(C)C(=O)C3OC3[C@]2(C)C2CC[C@@]3(C)[C@H](c4ccoc4)OC(=O)C4OC43[C@@]21C` (some centres not stated) [euspeclibcmpd1644], the “Srxn1-GFP intensity median modified Z-score” value is 5.41 (active).

Consider `CCCC(=O)N=c1[nH]cnc2c1ncn2C1O[C@@H]2COP(=O)(O)O[C@H]2[C@H]1OC(=O)CCC` (some centres not stated) [euspeclibcmpd1111], for which the “Srxn1-GFP intensity median modified Z-score” value was 0.97.

As for `CN[C@@H]1[C@H](O)[C@H](NC)[C@H]2O[C@@]3(O)C(=O)C[C@@H](C)O[C@H]3O[C@@H]2[C@H]1O` [euspeclibcmpd268], the “Srxn1-GFP intensity median modified Z-score” value was -0.125.

For `NCCC(=O)C(O)N[C@@H]1C[C@H](N)[C@@H](O[C@H]2O[C@H](CN)[C@@H](O)[C@H](O)[C@H]2O)[C@H](O)[C@H]1O[C@H]1O[C@H](CO)[C@@H](O)[C@H](N)C1O` (some centres not stated) [euspeclibcmpd967], the “Srxn1-GFP intensity median modified Z-score” value is -0.34.

Take `Cc1cccc(C(=O)O)c1O` [euspeclibcmpd1013]: the “Srxn1-GFP intensity median modified Z-score” value is -0.315.

For the molecule `CC(NC(CCc1ccccc1)C(=O)O)C(=O)N1CCCC1C(=O)O` (configuration not stated) [euspeclibcmpd609], the “Srxn1-GFP intensity median modified Z-score” value is 0.185.

Turning to `CC(=O)OCC(=O)[C@@]12N=C(C)O[C@@H]1CC1C3CC=C4CC(=O)C=C[C@]4(C)C3[C@@H](O)C[C@@]12C` (some centres not stated) [euspeclibcmpd781], the “Srxn1-GFP intensity median modified Z-score” value is -0.377.

As to `O=C1O[C@H](C(O)CO)C(O)=C1O` (some centres not stated) [euspeclibcmpd2046], the “Srxn1-GFP intensity median modified Z-score” value is -0.841.

In the case of `C=CC1=C(C(=O)O)N2C(=O)C(NC(=O)C(=NO)c3csc(=N)[nH]3)C2SC1` (configuration not stated) [euspeclibcmpd718], the “Srxn1-GFP intensity median modified Z-score” value is -0.455.

For `COc1cc(C)c2c(c1C=O)Oc1c(c(C)c(O)c3c(O)oc(O)c13)OC2=O` [euspeclibcmpd1947], the “Srxn1-GFP intensity median modified Z-score” value was 0.6.

Regarding `COc1ccc(=NS(=O)(=O)c2ccc(N)cc2)[nH]n1` [euspeclibcmpd409], the “Srxn1-GFP intensity median modified Z-score” value is -0.327.

Take `COc1ccc2cc3[n+](cc2c1OC)CCc1cc2c(cc1-3)OCO2` [euspeclibcmpd1051]: the “Srxn1-GFP intensity median modified Z-score” value was 6.03 (active).

Take `CCC[C@@H]1CC(C(=O)N[C@@H]([C@@H]2O[C@H](SC)[C@H](O)[C@@H](O)[C@H]2O)[C@H](C)Cl)N(C)C1` (some centres not stated) [euspeclibcmpd68]: the “Srxn1-GFP intensity median modified Z-score” value was -0.322.
